The supplement of paper PMC8728848
Only a selection was taken, and the strongest signals are over-represented in it overall.

Columns and labels:
Experiment in all cases: glycan array binding signal (z-score within array); higher = stronger binding
Details in all cases: glycan notation: IUPAC condensed, linker removed
[1] = target: Fuc(a1-2)Gal(b1-4)Glc
Outline: (§1)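 The binding signal is a Z-score computed within each array. Data were drawn from 3228 arrays in the Consortium for Functional Glycomics database, restricted to those with a known protein sequence. Scores were averaged over arrays of the same protein sequence at different concentrations or buffers, and over linkers, and negative values can be taken as non-binding.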

[2] = target: Fuc(a1-2)Gal(b1-4)GlcNAc
Outline: as §1

[3] = target: Fuc(a1-2)Gal(b1-4)[Fuc(a1-3)]GlcNAc(b1-3)Gal(b1-4)[Fuc(a1-3)]GlcNAc(b1-3)Gal(b1-4)[Fuc(a1-3)]GlcNAc
Outline: as §1

[4] = target: Fuc(a1-2)Gal(b1-4)[Fuc(a1-3)]GlcNAc(b1-3)GalNAc
Outline: as §1

[5] = target: Fuc(a1-2)[Gal(a1-3)]Gal(b1-4)GlcNAc(b1-2)Man(a1-3)[Fuc(a1-2)[Gal(a1-3)]Gal(b1-4)GlcNAc(b1-2)Man(a1-6)]Man(b1-4)GlcNAc(b1-4)[Fuc(a1-6)]GlcNAc
Outline: as §1

[6] = target: Fuc(a1-2)[Gal(a1-3)]Gal(b1-4)[Fuc(a1-3)]Glc
Outline: as §1

[7] = target: Fuc(a1-2)[Gal(a1-3)]Gal(b1-4)[Fuc(a1-3)]GlcNAc
Outline: as §1

[8] = target: Fuc(a1-2)[GalNAc(a1-3)]Gal(b1-3)GlcNAc(b1-6)GalNAc
Outline: as §1

[9] = target: Fuc(a1-2)[GalNAc(a1-3)]Gal(b1-4)[Fuc(a1-3)]GlcNAc(b1-3)GalNAc
Outline: as §1

[10] = target: Fuc(a1-2)[GalNAc(b1-3)]Gal
Outline: as §1

[11] = target: Gal(a1-3)Gal(b1-3)GlcNAc(b1-2)Man(a1-3)[Gal(a1-3)Gal(b1-3)GlcNAc(b1-2)Man(a1-6)]Man(b1-4)GlcNAc(b1-4)GlcNAc
Outline: as §1

[12] = target: Gal(a1-3)Gal(b1-3)[Fuc(a1-4)]GlcNAc(b1-2)Man(a1-3)[Gal(a1-3)Gal(b1-3)[Fuc(a1-4)]GlcNAc(b1-2)Man(a1-6)]Man(b1-4)GlcNAc(b1-4)GlcNAc
Outline: as §1

[13] = target: Gal(a1-3)Gal(b1-4)GlcNAc
Outline: as §1

[14] = target: Gal(b1-3)GlcNAc(b1-2)Man(a1-3)[GlcNAc(b1-4)][Gal(b1-3)GlcNAc(b1-2)Man(a1-6)]Man(b1-4)GlcNAc(b1-4)GlcNAc
Outline: as §1

[15] = target: Gal(b1-3)GlcNAc(b1-3)Gal(b1-4)GlcNAc(b1-2)[Gal(b1-3)GlcNAc(b1-3)Gal(b1-4)GlcNAc(b1-6)]Man(a1-6)[Gal(b1-3)GlcNAc(b1-3)Gal(b1-4)GlcNAc(b1-2)Man(a1-3)]Man(b1-4)GlcNAc(b1-4)[Fuc(a1-6)]GlcNAc
Outline: as §1

[16] = target: Gal(b1-4)GlcNAc(b1-2)Man(a1-3)[Gal(b1-4)GlcNAc(b1-2)Man(a1-6)]Man(b1-4)GlcNAc(b1-4)[Fuc(a1-6)]GlcNAc
Outline: as §1

[17] = target: Gal(b1-4)GlcNAc(b1-3)Gal(b1-4)GlcNAc(b1-2)[Gal(b1-4)GlcNAc(b1-3)Gal(b1-4)GlcNAc(b1-6)]Man(a1-6)[Gal(b1-4)GlcNAc(b1-3)Gal(b1-4)GlcNAc(b1-2)Man(a1-3)]Man(b1-4)GlcNAc(b1-4)GlcNAc
Outline: as §1

[18] = target: Gal(b1-4)GlcNAc(b1-3)Gal(b1-4)GlcNAc(b1-2)[Gal(b1-4)GlcNAc(b1-3)Gal(b1-4)GlcNAc(b1-6)]Man(a1-6)[Gal(b1-4)GlcNAc(b1-3)Gal(b1-4)GlcNAc(b1-2)Man(a1-3)]Man(b1-4)GlcNAc(b1-4)[Fuc(a1-6)]GlcNAc
Outline: as §1

[19] = target: Gal(b1-4)GlcNAc(b1-3)Gal(b1-4)GlcNAc(b1-3)Gal(b1-4)GlcNAc(b1-3)Gal(b1-4)GlcNAc(b1-3)Gal(b1-4)GlcNAc(b1-2)[Gal(b1-4)GlcNAc(b1-3)Gal(b1-4)GlcNAc(b1-3)Gal(b1-4)GlcNAc(b1-3)Gal(b1-4)GlcNAc(b1-3)Gal(b1-4)GlcNAc(b1-6)]Man(a1-6)[Gal(b1-4)GlcNAc(b1-3)Gal(b1-4)GlcNAc(b1-3)Gal(b1-4)GlcNAc(b1-3)Gal(b1-4)GlcNAc(b1-3)Gal(b1-4)GlcNAc(b1-2)Man(a1-3)]Man(b1-4)GlcNAc(b1-4)[Fuc(a1-6)]GlcNAc
Outline: as §1

[20] = target: Gal3S(b1-4)[Fuc(a1-3)]GlcNAc6S
Outline: as §1

[21] = target: Gal6S(b1-4)Glc6S
Outline: as §1

[22] = target: Glc(a1-6)Glc(a1-6)Glc(a1-6)Glc
Outline: as §1

[23] = target: GlcA3S(b1-3)Gal(b1-4)GlcNAc(b1-3)Gal(b1-4)Glc
Outline: as §1

[24] = target: GlcNAc(b1-2)Man(a1-3)[GlcNAc(b1-2)Man(a1-6)]Man(b1-4)GlcNAc(b1-4)[Fuc(a1-6)]GlcNAc
Outline: as §1

[25] = target: GlcNAc(b1-2)[GlcNAc(b1-6)]Man(a1-6)[GlcNAc(b1-2)Man(a1-3)]Man(b1-4)GlcNAc(b1-4)[Fuc(a1-6)]GlcNAc
Outline: as §1

[26] = target: GlcNAc(b1-3)Gal(b1-4)Glc
Outline: as §1

[27] = target: GlcNAc(b1-3)Gal(b1-4)GlcNAc(b1-3)Gal(b1-4)GlcNAc(b1-3)Gal(b1-4)GlcNAc(b1-2)Man(a1-3)[GlcNAc(b1-3)Gal(b1-4)GlcNAc(b1-3)Gal(b1-4)GlcNAc(b1-3)Gal(b1-4)GlcNAc(b1-2)Man(a1-6)]Man(b1-4)GlcNAc(b1-4)GlcNAc
Outline: as §1

[28] = target: GlcNAc(b1-3)Gal(b1-4)GlcNAc(b1-3)Gal(b1-4)GlcNAc(b1-3)Gal(b1-4)GlcNAc(b1-3)Gal(b1-4)GlcNAc(b1-2)Man(a1-3)[GlcNAc(b1-3)Gal(b1-4)GlcNAc(b1-3)Gal(b1-4)GlcNAc(b1-3)Gal(b1-4)GlcNAc(b1-3)Gal(b1-4)GlcNAc(b1-2)Man(a1-6)]Man(b1-4)GlcNAc(b1-4)GlcNAc
Outline: as §1

[29] = target: GlcNAc(b1-3)Gal(b1-4)GlcNAc(b1-6)[GlcNAc(b1-3)]Gal(b1-4)GlcNAc
Outline: as §1

[30] = target: GlcNAc(b1-3)GalNAc
Outline: as §1

[31] = target: GlcNAc(b1-4)GlcNAc(b1-4)GlcNAc
Outline: as §1

[32] = target: GlcNAc(b1-4)GlcNAc(b1-4)GlcNAc(b1-4)GlcNAc(b1-4)GlcNAc
Outline: as §1

[33] = target: GlcNAc(b1-4)GlcNAc(b1-4)GlcNAc(b1-4)GlcNAc(b1-4)GlcNAc(b1-4)GlcNAc
Outline: as §1

[34] = target: Man(a1-3)[Man(a1-6)]Man(b1-4)GlcNAc(b1-4)[Fuc(a1-6)]GlcNAc
Outline: as §1

[35] = target: Neu5Ac(a2-3)Gal(b1-3)GlcNAc(b1-2)[Neu5Ac(a2-3)Gal(b1-3)GlcNAc(b1-4)]Man(a1-6)[Neu5Ac(a2-3)Gal(b1-3)GlcNAc(b1-2)Man(a1-3)]Man(b1-4)GlcNAc(b1-4)GlcNAc
Outline: as §1

[36] = target: Neu5Ac(a2-3)Gal(b1-3)[Neu5Ac(a2-6)]GlcNAc(b1-3)[Fuc(a1-3)[Gal(b1-4)]GlcNAc(b1-6)]Gal(b1-4)Glc
Outline: as §1

[37] = target: Neu5Ac(a2-3)Gal(b1-4)[Fuc(a1-3)]GlcNAc(b1-3)Gal(b1-4)GlcNAc
Outline: as §1

[38] = target: Neu5Ac(a2-3)Gal(b1-4)[Fuc(a1-3)]GlcNAc(b1-6)[Gal(b1-3)]GalNAc
Outline: as §1

[39] = target: Neu5Ac(a2-3)[GalNAc(b1-4)]Gal(b1-4)GlcNAc
Outline: as §1

[40] = target: Neu5Ac(a2-6)Gal(b1-3)GlcNAc(b1-3)[Gal(b1-4)GlcNAc(b1-6)]Gal(b1-4)Glc
Outline: as §1

[41] = target: Neu5Ac(a2-6)Gal(b1-4)GlcNAc(b1-2)Man(a1-3)Man(b1-4)GlcNAc(b1-4)GlcNAc
Outline: as §1

[42] = target: Neu5Ac(a2-6)Gal(b1-4)GlcNAc(b1-2)Man(a1-6)[GlcNAc(b1-2)Man(a1-3)]Man(b1-4)GlcNAc(b1-4)GlcNAc
Outline: as §1

[43] = target: Neu5Ac(a2-6)Gal(b1-4)GlcNAc(b1-3)Gal(b1-4)GlcNAc(b1-3)[Neu5Ac(a2-6)Gal(b1-4)GlcNAc(b1-3)Gal(b1-4)GlcNAc(b1-6)]GalNAc
Outline: as §1

[44] = target: Neu5Ac(a2-6)Gal(b1-4)GlcNAc(b1-3)Gal(b1-4)GlcNAc(b1-6)[Gal(b1-3)]GalNAc
Outline: as §1

[45] = target: Neu5Ac(a2-6)GalNAc
Outline: as §1

[46] = target: Neu5Ac(a2-6)GlcNAc(b1-4)GlcNAc(b1-4)GlcNAc
Outline: as §1

[47] = target: Neu5Ac(a2-8)Neu5Ac(a2-3)Gal(b1-3)GalNAc(b1-4)[Neu5Ac(a2-8)Neu5Ac(a2-3)]Gal(b1-4)Glc
Outline: as §1

[48] = target: Neu5Ac(a2-8)Neu5Ac(a2-8)Neu5Ac(a2-3)[Gal(b1-3)GalNAc(b1-4)]Gal(b1-4)Glc
Outline: as §1

[49] = target: Neu5Ac(a2-8)Neu5Ac(a2-8)Neu5Ac(a2-3)[GalNAc(b1-4)]Gal(b1-4)Glc
Outline: as §1

B1: Nc3LysM (protein)
chain: QFTVPPDTTAEPNTIKTCTWWHVAGSGDSCTSIASTYGITSEQFARWDMETTDSPKNPSVATACKLTVGNSYCIENNFGQDDPPTPSISSSTLIGTATTSTTASTTTGNGISTPTPIQEGMETATTTTSSGNGITTPTPTQAGMETVGNCDRFHLVKSGDQCGTIASTYGITLANFYSWNPAVGTSCQSLWLDTYVCVRTIGFVPPKTTTTTTKKPTSTTSAGGVATPTPTQPGMETVSGCKKFHKGRGNVSTVASGDQCGTIATRYGISLANFYSWNPAVGSSCQTLWLDYYVCVGR
glycan array binding signal (z-score) [1]: 0.401
glycan array binding signal (z-score) [2]: -0.219
glycan array binding signal (z-score) [3]: 0.172
glycan array binding signal (z-score) [4]: -0.251
glycan array binding signal (z-score) [5]: -0.173
glycan array binding signal (z-score) [6]: 0.064
glycan array binding signal (z-score) [7]: -0.157
glycan array binding signal (z-score) [8]: -0.237
glycan array binding signal (z-score) [9]: -0.076
glycan array binding signal (z-score) [10]: -0.092
glycan array binding signal (z-score) [11]: 0.295
glycan array binding signal (z-score) [12]: 0.161
glycan array binding signal (z-score) [13]: 0.019
glycan array binding signal (z-score) [14]: 0.083
glycan array binding signal (z-score) [15]: 0.304
glycan array binding signal (z-score) [16]: -0.048
glycan array binding signal (z-score) [17]: 0.008
glycan array binding signal (z-score) [18]: -0.048
glycan array binding signal (z-score) [19]: 0.342
glycan array binding signal (z-score) [20]: 0.178
glycan array binding signal (z-score) [21]: 0.307
glycan array binding signal (z-score) [22]: 0.326
glycan array binding signal (z-score) [23]: -0.126
glycan array binding signal (z-score) [24]: 0.106
glycan array binding signal (z-score) [25]: -0.037
glycan array binding signal (z-score) [26]: -0.132
glycan array binding signal (z-score) [27]: -0.013
glycan array binding signal (z-score) [28]: -0.036
glycan array binding signal (z-score) [29]: 0.184
glycan array binding signal (z-score) [30]: 0.056
glycan array binding signal (z-score) [31]: 2.52
glycan array binding signal (z-score) [32]: 17.3
glycan array binding signal (z-score) [33]: 16.7
glycan array binding signal (z-score) [34]: 0.04
glycan array binding signal (z-score) [35]: 0.123
glycan array binding signal (z-score) [36]: -0.004
glycan array binding signal (z-score) [37]: 0.009
glycan array binding signal (z-score) [38]: -0.127
glycan array binding signal (z-score) [39]: -0.172
glycan array binding signal (z-score) [40]: -0.162
glycan array binding signal (z-score) [41]: 0.14
glycan array binding signal (z-score) [42]: 0.31
glycan array binding signal (z-score) [43]: 0.111
glycan array binding signal (z-score) [44]: -0.099
glycan array binding signal (z-score) [45]: 0.071
glycan array binding signal (z-score) [46]: -0.143
glycan array binding signal (z-score) [47]: -0.231
glycan array binding signal (z-score) [48]: 0.394
glycan array binding signal (z-score) [49]: -0.059
